Data from article PMC7862700, “An all-to-all approach to the identification of sequence-specific readers for epigenetic DNA modifications on cytosine”.

Tests used:
Assay in all cases: DAPPL (digital affinity profiling via proximity ligation, sequencing); 10 mM Tris-HCl pH 7.5, 50 mM NaCl, 1 mM DTT, 4% glycerol, room temperature, 30 min; GST-TFs on glutathione beads, 16-mer random dsDNA library, 0.1% formaldehyde crosslink after washing; high values mean tight binding
Details in all cases: protein: recombinant; tags: N-terminal GST; dsDNA, one strand shown
ELK1 = target: T1, ELK1 (Homo sapiens, UniProt P19419 1-428)
T1 sequence: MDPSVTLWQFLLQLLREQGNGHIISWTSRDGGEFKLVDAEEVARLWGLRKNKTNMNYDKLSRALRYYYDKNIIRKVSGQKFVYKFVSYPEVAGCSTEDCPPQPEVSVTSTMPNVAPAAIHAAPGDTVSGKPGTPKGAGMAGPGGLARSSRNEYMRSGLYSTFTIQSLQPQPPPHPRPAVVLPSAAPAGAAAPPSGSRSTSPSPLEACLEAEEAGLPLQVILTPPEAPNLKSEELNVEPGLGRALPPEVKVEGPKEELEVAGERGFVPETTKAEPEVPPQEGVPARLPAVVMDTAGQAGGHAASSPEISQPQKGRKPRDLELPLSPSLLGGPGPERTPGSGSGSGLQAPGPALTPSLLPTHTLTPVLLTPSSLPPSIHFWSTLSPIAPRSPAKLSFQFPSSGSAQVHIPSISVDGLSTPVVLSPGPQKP
Summary of the method: (§1)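 Yeast served to express human transcription factors as GST fusions, which were then captured on glutathione beads and labelled with DNA barcodes. Pooled with a tag-only sample, they were incubated with 200 nmole of a 16-mer random double-stranded DNA library for 30 min at room temperature in Tris/NaCl/DTT/glycerol buffer, washed, crosslinked with 0.1% formaldehyde, ligated by proximity, amplified by PCR and sequenced. Dividing each hexamer's read frequency for a factor by its frequency for the tag-only sample gives the binding signal.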

GABPA = target: T2, GABPA (Homo sapiens, UniProt Q06546 1-454)
T2 sequence: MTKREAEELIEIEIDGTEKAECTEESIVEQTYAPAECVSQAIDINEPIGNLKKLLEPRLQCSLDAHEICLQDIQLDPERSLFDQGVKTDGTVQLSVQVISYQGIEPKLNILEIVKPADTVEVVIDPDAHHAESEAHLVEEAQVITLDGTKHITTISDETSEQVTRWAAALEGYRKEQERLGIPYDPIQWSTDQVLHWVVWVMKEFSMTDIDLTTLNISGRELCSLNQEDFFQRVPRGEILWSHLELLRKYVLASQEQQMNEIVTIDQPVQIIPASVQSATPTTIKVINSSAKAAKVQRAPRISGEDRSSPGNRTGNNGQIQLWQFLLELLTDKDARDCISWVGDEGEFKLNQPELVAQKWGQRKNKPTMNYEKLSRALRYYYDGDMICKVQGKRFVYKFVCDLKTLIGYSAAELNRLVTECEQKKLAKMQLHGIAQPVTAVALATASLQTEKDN
Summary of the method: as §1

ERG = target: T3, ERG (Homo sapiens, UniProt P11308 1-479)
T3 sequence: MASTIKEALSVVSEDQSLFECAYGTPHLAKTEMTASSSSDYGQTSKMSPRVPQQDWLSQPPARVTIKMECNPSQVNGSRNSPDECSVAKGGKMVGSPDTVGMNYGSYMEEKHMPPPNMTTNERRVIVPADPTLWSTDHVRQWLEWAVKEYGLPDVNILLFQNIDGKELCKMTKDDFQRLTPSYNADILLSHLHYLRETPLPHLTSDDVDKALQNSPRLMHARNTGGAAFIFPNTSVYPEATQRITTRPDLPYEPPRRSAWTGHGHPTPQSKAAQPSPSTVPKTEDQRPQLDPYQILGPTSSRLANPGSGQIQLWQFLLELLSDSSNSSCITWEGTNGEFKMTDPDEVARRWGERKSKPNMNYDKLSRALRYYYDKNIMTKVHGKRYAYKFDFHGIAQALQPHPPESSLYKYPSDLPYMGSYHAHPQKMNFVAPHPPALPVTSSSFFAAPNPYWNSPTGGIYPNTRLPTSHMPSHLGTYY
Summary of the method: as §1

ELF1 = ELF1 (Homo sapiens, UniProt P32519 1-619)
Summary of the method: as §1

EHF = target: T4, EHF (Homo sapiens, UniProt Q9NZC4 1-300)
T4 sequence: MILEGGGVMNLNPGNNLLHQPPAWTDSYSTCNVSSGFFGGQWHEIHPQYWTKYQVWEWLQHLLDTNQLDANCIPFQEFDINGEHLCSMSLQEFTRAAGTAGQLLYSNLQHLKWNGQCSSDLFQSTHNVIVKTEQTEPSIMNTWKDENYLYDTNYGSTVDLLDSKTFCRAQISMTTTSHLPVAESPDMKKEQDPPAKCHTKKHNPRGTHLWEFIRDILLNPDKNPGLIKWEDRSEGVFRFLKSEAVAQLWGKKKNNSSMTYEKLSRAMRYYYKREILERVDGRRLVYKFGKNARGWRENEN
Summary of the method: as §1

SPIB = SPIB (Homo sapiens, UniProt Q01892 1-262)
Summary of the method: as §1

FEV = target: T5, FEV (Homo sapiens, UniProt Q99581 1-238)
T5 sequence: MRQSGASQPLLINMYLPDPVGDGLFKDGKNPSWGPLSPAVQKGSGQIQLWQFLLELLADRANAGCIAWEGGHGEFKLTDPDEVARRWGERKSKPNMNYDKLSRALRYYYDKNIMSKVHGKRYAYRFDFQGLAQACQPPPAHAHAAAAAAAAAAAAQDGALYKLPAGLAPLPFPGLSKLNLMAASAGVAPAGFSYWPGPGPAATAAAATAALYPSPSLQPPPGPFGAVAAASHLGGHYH
Summary of the method: as §1

ETV5 = ETV5 (Homo sapiens, UniProt P41161 1-510)
Summary of the method: as §1

ELF4 = ELF4 (Homo sapiens, UniProt Q99607 1-663)
Summary of the method: as §1

ELK4 = target: T6, ELK4 (Homo sapiens, UniProt P28324-2 1-405)
T6 sequence: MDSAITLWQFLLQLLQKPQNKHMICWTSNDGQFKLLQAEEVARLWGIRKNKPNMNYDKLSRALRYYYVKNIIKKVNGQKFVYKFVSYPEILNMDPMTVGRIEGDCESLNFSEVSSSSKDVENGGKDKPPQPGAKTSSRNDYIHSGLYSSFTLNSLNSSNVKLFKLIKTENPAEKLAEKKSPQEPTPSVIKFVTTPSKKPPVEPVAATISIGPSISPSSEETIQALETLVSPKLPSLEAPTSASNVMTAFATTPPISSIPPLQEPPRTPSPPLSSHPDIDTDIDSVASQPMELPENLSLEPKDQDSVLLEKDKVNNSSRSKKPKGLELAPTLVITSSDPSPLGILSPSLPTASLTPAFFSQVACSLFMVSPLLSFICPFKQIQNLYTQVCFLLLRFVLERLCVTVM
Summary of the method: as §1

Chain of SPIB (Q01892 whole entry): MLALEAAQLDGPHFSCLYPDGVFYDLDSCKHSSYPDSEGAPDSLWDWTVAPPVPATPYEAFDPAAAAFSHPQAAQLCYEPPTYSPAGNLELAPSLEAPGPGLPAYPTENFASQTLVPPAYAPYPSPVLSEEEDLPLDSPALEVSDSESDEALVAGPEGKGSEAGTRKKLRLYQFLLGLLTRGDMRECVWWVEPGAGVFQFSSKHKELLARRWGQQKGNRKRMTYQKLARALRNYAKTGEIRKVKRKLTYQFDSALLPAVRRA
Chain of ETV5 (P41161 whole entry): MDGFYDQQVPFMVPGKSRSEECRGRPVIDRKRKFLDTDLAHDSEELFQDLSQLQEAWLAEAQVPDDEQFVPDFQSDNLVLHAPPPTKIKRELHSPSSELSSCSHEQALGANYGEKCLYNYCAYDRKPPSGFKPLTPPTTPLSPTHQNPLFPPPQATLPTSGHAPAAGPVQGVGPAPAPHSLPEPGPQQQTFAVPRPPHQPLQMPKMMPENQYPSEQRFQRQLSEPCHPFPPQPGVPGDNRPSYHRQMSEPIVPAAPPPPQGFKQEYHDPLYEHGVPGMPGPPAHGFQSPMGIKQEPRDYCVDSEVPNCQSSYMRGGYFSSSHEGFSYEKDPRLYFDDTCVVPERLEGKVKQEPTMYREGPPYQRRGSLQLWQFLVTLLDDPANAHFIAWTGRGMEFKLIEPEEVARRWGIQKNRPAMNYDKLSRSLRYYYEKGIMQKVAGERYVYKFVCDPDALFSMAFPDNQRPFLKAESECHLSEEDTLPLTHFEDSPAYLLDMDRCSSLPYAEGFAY
Chain of ELF1 (P32519 whole entry): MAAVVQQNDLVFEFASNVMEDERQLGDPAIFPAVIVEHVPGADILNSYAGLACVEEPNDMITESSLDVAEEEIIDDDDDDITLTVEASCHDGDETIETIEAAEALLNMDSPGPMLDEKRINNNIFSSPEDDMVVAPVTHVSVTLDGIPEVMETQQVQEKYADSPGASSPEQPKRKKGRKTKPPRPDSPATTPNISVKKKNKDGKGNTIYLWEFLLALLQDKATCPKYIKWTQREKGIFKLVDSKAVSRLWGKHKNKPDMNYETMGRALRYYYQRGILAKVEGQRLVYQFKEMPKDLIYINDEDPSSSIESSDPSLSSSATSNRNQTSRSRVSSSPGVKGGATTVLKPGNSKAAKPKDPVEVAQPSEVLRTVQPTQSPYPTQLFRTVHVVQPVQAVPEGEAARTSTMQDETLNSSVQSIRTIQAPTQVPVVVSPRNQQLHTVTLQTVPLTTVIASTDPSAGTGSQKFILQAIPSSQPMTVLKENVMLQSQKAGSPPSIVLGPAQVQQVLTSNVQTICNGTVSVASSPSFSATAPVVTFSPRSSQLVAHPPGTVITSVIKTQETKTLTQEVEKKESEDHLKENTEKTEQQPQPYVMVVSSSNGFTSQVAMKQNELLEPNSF
Chain of ELF4 (Q99607 whole entry): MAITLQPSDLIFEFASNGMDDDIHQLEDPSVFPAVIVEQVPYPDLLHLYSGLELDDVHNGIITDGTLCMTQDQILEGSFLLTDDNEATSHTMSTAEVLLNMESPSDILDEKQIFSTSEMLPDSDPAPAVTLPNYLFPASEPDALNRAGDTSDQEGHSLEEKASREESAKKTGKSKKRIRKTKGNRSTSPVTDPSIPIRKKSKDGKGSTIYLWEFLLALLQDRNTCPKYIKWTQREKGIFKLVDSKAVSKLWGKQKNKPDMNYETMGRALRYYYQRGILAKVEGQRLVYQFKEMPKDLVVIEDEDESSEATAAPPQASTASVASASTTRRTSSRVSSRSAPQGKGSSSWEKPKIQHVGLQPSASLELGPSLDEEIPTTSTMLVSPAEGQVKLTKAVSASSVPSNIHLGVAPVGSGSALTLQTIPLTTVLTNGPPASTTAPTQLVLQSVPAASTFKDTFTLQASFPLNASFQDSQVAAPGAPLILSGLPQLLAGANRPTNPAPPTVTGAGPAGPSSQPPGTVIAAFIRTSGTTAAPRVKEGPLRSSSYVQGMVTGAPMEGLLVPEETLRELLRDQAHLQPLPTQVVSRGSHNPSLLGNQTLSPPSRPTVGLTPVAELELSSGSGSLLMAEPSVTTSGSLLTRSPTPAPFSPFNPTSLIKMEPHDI

GTACCC
binding signal (ELK1): 1.05 fold enrichment (6-mer frequency, TF over GST control)
binding signal (GABPA): 1.07 fold enrichment (6-mer frequency, TF over GST control)
binding signal (ERG): 1.05 fold enrichment (6-mer frequency, TF over GST control)
binding signal (ELF1): 1.12 fold enrichment (6-mer frequency, TF over GST control)
binding signal (EHF): 1.16 fold enrichment (6-mer frequency, TF over GST control)
binding signal (SPIB): 1.07 fold enrichment (6-mer frequency, TF over GST control)
binding signal (FEV): 1.05 fold enrichment (6-mer frequency, TF over GST control)
binding signal (ETV5): 1.17 fold enrichment (6-mer frequency, TF over GST control)
binding signal (ELF4): 1.06 fold enrichment (6-mer frequency, TF over GST control)
binding signal (ELK4): 1.17 fold enrichment (6-mer frequency, TF over GST control)
